{"source": "PubChem BioAssay (NCI)", "note": "The panel holds about 83,000 compounds, 20% with a hit somewhere; the sample as a whole holds those more often.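 Plates (96-well) were seeded with cells, treated with compound at one concentration, and incubated for 48 hours before percent growth was determined.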 Active and inactive are the calls of the source. The calls were made as follows: active = growth percent below 10; inactive = the rest."}
{"system": "MDA-MB-231 breast", "assay": "NCI-60 one-dose screen, 48 h (100 = growth as untreated, 0 = no growth, -100 = all killed)", "details": "10 µM unless noted"}
{"smiles": "O=C(Nc1cc(F)cc2cccnc12)c1cnc(N2CCNCC2)cn1", "growth": "71.8% (inactive)"}
{"smiles": "C=CCCC1(C)NC(=O)NC1=O", "note": "(stereo not drawn)", "growth": "101% (inactive)"}
{"smiles": "CC(=O)Nc1ccc2nc3ccc(NC(C)=O)cc3[n+](-c3ccccc3)c2c1", "growth": "66.3% (inactive)"}
{"smiles": "CCCCCN(CCCCC)CCCCCCCCN1CCCc2ccccc21", "growth": "90.9% (inactive)"}
{"smiles": "O=C(O)c1cccc(CN2CCN(c3cc4c(cc3F)c(=O)c(C(=O)O)cn4C3CC3)CC2)c1O", "growth": "106% (inactive)"}
{"system": "RXF 393 renal", "assay": "NCI-60 one-dose screen, 48 h (100 = growth as untreated, 0 = no growth, -100 = all killed)", "details": "10 µM unless noted"}
{"smiles": "CCOc1ccccc1/C=N\\Nc1ccc(S(=O)(=O)c2ccc(N/N=C/c3ccccc3OCC)cc2)cc1", "growth": "112% (inactive)"}
{"smiles": "Nc1ccc(Cl)c([N+](=O)[O-])c1", "growth": "109% (inactive)"}
{"smiles": "Oc1ccc(N=Nc2nccs2)c(O)c1", "growth": "90% (inactive)"}
{"smiles": "O=C(N[C@@H]1CCCc2ccccc21)[C@H](CCC(=O)N1CCN(C2CCCCC2)CC1)N1C(=O)[C@@H](N2C(=O)OC[C@@H]2c2ccccc2)[C@H]1/C=C/c1ccccc1", "growth": "23% (inactive)"}
{"smiles": "Cc1ccc(NC(=S)/N=c2/n(-c3ccccc3)nc3n2CCN3C2=NCCN2)cc1", "growth": "101% (inactive)"}
{"smiles": "CCCCC1COc2cccc3c2N1C=C/C3=C\\C(=O)n1ccc2ccccc21", "note": "(stereo not drawn)", "growth": "87% (inactive)"}
{"smiles": "COc1cc(C)cc2oc3oc(=O)c(-c4nc5ccccc5s4)cc3c(=O)c12", "growth": "77.5% (inactive)"}
{"smiles": "O=C(Nc1ccccc1)Nc1ccc(C(=O)/C=C/c2ccc(N3CCCC3)cc2)cc1", "growth": "58.8% (inactive)"}
{"smiles": "COc1cc(C)cc2oc3oc(=N)c(C(=O)c4ccccc4)cc3c(=O)c12", "growth": "108% (inactive)"}
{"smiles": "CC[C@]12C=CCN3CC[C@@]4(c5ccc(OC)cc5N(C)[C@H]4[C@@](O)(C(=O)OC)[C@@H]1OC(=O)CCC(=O)N[C@H](Cc1c[nH]c4ccccc14)C(=O)OC)[C@@H]32", "growth": "-60.6% [100 µM] (active)"}
{"smiles": "CC(=O)OC[C@]12CC[C@@H]([C@@H](C)C(N)=O)[C@@H]1[C@H]1CC[C@@H]3[C@@]4(C)CC[C@H](OC(C)=O)C(C)(C)[C@@H]4CC[C@@]3(C)[C@]1(C)CC2", "growth": "-64.9% [100 µM] (active)"}
{"smiles": "O=c1c2c3c(sc2n2cnnc2n1Cc1ccccc1)CCCC3", "growth": "101% (inactive)"}
{"smiles": "COc1cc2c(c(OC)c1)C1c3cc(OC)ccc3NC(=O)N1CC2", "note": "(stereo not drawn)", "growth": "98.2% (inactive)"}
{"smiles": "O=c1cc(-c2ccccc2)oc2cc(OCc3cn(Cc4ccc(F)cc4)nn3)cc(O)c12", "growth": "9.11% [100 µM] (active)"}
{"smiles": "CCN(CC)c1ccc2cc(NC(=O)OCCNC(=O)CCNC(=O)[C@H](CC(C)C)NC(=O)C(C)(C)NC(=O)C(C)(C)NC(=O)[C@H](CC(C)C)NC(=O)CCNC(=O)C(C)(C)NC(=O)[C@H](CC(C)C)NC(=O)CCNC(=O)[C@@](C)(CC)NC(=O)[C@H](C)NC(=O)CCNC(=O)C(C)(C)NC(=O)[C@H](C)NC(=O)[C@@H]3CCCN3C(=O)[C@@](C)(CC)NC(=O)[C@H](Cc3ccccc3)NC(=O)C3CCCN3C(=O)C(C)(C)NC(=O)C3CCCN3C(=O)C(C)(C)NC(C)=O)c(=O)oc2c1", "note": "(stereo partly drawn)", "growth": "-82% (active)"}
{"smiles": "CCCCCCCCCCCCCC[n+]1cccc(C(N)=O)c1", "growth": "-41.4% (active)"}
{"smiles": "CCOC(CNC(=O)c1cccc([N+](=O)[O-])c1)OCC", "growth": "65.7% (inactive)"}
{"smiles": "COc1ccc(/C=C/C=C\\C(=O)c2ccc(-n3ccnc3)cc2)cc1", "growth": "92.7% (inactive)"}
{"smiles": "CCNc1cc2c(cc1Br)-c1ccccc1C2=O", "growth": "105% (inactive)"}
{"smiles": "C[n+]1c(-c2ccccc2)c2cc(N)ccc2c2ccccc21", "growth": "58.9% (inactive)"}
{"smiles": "C/C=C/C1OC23CCCCC2C(C#N)(C(=N)O3)C1(C#N)C#N", "note": "(stereo not drawn)", "growth": "116% (inactive)"}
{"smiles": "Fc1cc2[nH]ncc2c2c3c(c(-c4cn[nH]c4)nc12)CCCC3", "growth": "-56% (active)"}
{"smiles": "CCOC(=O)c1nn(C2CCCCO2)c2ccc(NC(=O)CN3CCCC3)cc12", "note": "(stereo not drawn)", "growth": "133% (inactive)"}
{"smiles": "Nc1nnc(CSc2nnc3n(Cc4ccccc4)c(=O)c4c5c(sc4n23)CCCC5)s1", "growth": "93.2% (inactive)"}
{"smiles": "O=S(=O)(NCc1ccccc1)c1ncnc2nc[nH]c12", "growth": "114% (inactive)"}
{"smiles": "c1cc2ccc1CNCCN1CCNCc3ccc(cc3)Oc3ccc(cc3)CNCCN(CCNCc3ccc(cc3)O2)CCNCc2ccc(cc2)Oc2ccc(cc2)CNCC1", "growth": "-30.8% (active)"}
{"smiles": "CS(=O)(=O)c1cccnn1", "growth": "102% (inactive)"}
{"smiles": "N=C(N)c1ccc(-c2ccc(-c3ccc(-c4cccs4)s3)s2)cc1F", "growth": "90.3% (inactive)"}
{"smiles": "CCCSc1nc(N)nc2nc[nH]c12", "growth": "107% (inactive)"}
{"smiles": "C[C@H]1[C@H](C)CC[C@]2(C(=O)O)CC[C@]3(C)C(=CC[C@@H]4[C@@]5(C)C/C(=C/c6cccnc6)[C@H](O)C(C)(C)[C@@H]5CC[C@]43C)[C@H]12", "growth": "-13.3% [100 µM] (active)"}
{"smiles": "O=C1CC(c2ccccc2)Cc2nc3ccc(Br)cc3cc21", "note": "(stereo not drawn)", "growth": "28.4% (inactive)"}
{"smiles": "C1=C[C@H]2O[C@@H]1c1ccc3[nH]ccc3c12", "growth": "92.5% (inactive)"}
{"smiles": "CCN(CC)c1ccc(/C=C/c2ccc3cc(C)ccc3[n+]2CC)cc1", "growth": "11.8% (inactive)"}
{"smiles": "O=C(Nc1cc(F)cc2cccnc12)c1cnc(N2CCNCC2)cn1", "growth": "54.1% (inactive)"}
{"smiles": "C=CCCC1(C)NC(=O)NC1=O", "note": "(stereo not drawn)", "growth": "121% (inactive)"}
{"smiles": "CC(=O)Nc1ccc2nc3ccc(NC(C)=O)cc3[n+](-c3ccccc3)c2c1", "growth": "101% (inactive)"}
{"smiles": "CCCCCN(CCCCC)CCCCCCCCN1CCCc2ccccc21", "growth": "115% (inactive)"}
{"smiles": "O=C(O)c1cccc(CN2CCN(c3cc4c(cc3F)c(=O)c(C(=O)O)cn4C3CC3)CC2)c1O", "growth": "118% (inactive)"}
